{"source": "ChEMBL document CHEMBL1157539", "about": "“Thousands of chemical starting points for antimalarial lead identification” (Nature, 2010)", "data": [{"tested_on": "Plasmodium falciparum", "assay": "GSK_TCMDC: Inhibition of Plasmodium falciparum 3D7 in whole red blood cells, using parasite LDH activity as an index of growth. Test compounds present at 2uM", "type": "functional", "units": {"Inhibition": "%"}, "values": [{"smiles": "COc1cc(C(=O)NC2CCN(Cc3ccccc3)CC2)ccc1-c1nc2cc(Cl)c(C)cc2[nH]1", "Inhibition": 99}, {"smiles": "O=C(Nc1cccc(CN2CCCN(Cc3ccc(F)cc3)CC2)c1)c1cc2ccccc2s1.O=C(O)C(F)(F)F", "Inhibition": 91}, {"smiles": "Cc1ccc(NC(=O)N2CCCN(CCCCCNC(=O)/C=C/c3ccc(Cl)c(Cl)c3)CC2)cc1C", "Inhibition": 100}, {"smiles": "O=C(/C=C/c1ccc(Cl)c(Cl)c1)NCCCCCN1CCC(NC(=O)c2ccc(F)cc2F)CC1", "Inhibition": 96}, {"smiles": "Cc1ccc(Cn2ncc(N3CCC(N)CC3)c(Cl)c2=O)cc1NC(=O)Nc1ccc(-c2ccccc2)cc1.O=C(O)C(F)(F)F", "Inhibition": 90}, {"smiles": "CC(C)c1ccc(NC(=O)c2ccc(C(=O)NC3CCN(Cc4ccccc4)CC3)cc2)cc1.O=C(O)C(F)(F)F", "Inhibition": 88}, {"smiles": "CCn1c(CN2CCN(Cc3ccccc3)CC2)nc2cc(NC(=O)c3cccs3)ccc21", "Inhibition": 97}, {"smiles": "CC(C)CCN(Cc1cncn1Cc1cccc(Cl)c1)C(=O)c1cncc(-c2ccccc2)c1", "Inhibition": 99}, {"smiles": "c1cncc(-c2cccc(CNc3nccc(Nc4ccc(OCCN5CCOCC5)cc4)n3)c2)c1", "Inhibition": 93}, {"smiles": "O=C(O)C(F)(F)F.O=S(=O)(NCCN1CCCC1)c1ccc(-c2cccc(CNCc3ccc(F)cc3)c2)cc1", "Inhibition": 100}, {"smiles": "CCCC[C@H](NC(=O)O[C@H](COc1ccc(OCc2ccccc2)cc1)C(C)(C)C)C(=O)C(=O)Nc1cc[nH]n1", "Inhibition": 88}, {"smiles": "O=C(Nc1cccc(-c2cccc(-c3nc4ccccc4[nH]3)c2)c1)Nc1ccc2c(c1)OCO2", "Inhibition": 100}, {"smiles": "CS(=O)(=O)CCNCc1nc(-c2ccc3c(Nc4ccc(Cl)cc4F)ccnc3c2)cs1", "Inhibition": 88}, {"smiles": "Cc1cccc2nc(-c3ccc(-c4ccc(CNCCCN5CCCC5=O)cc4)cc3)[nH]c12.O=C(O)C(F)(F)F", "Inhibition": 100}, {"smiles": "CC(C)(C)C(=O)N1CCN(c2ccc([N+](=O)[O-])c(NC3CC3)c2)CC1", "Inhibition": 95}, {"smiles": "COc1cc(NC(=O)N2CCOC(CCN3CCC(c4ccccc4)CC3)(c3ccc(Cl)c(Cl)c3)C2)cc(OC)c1", "note": "(stereo not given)", "Inhibition": 93}, {"smiles": "COc1ccc2c(=O)ccn(CCN3CCC(NCc4ccc5c(n4)NC(=O)CS5)CC3)c2c1.Cl", "Inhibition": 98}, {"smiles": "COc1ccc(-c2ccc(NC(=O)c3ccc(Cl)cc3)cc2)cc1CN1CCCN(C)CC1.O=C(O)C(F)(F)F", "Inhibition": 93}, {"smiles": "COc1ccccc1C1CN(Cc2coc3ccccc3c2=O)Cc2ccccc2O1", "note": "(stereo not given)", "Inhibition": 87}, {"smiles": "CNC(=O)c1ccccc1Nc1nc(Nc2cccc(CS(C)(=O)=O)c2)ncc1C.O=CO", "Inhibition": 97}, {"smiles": "O=C(Nc1ccc(CN2CCN(S(=O)(=O)c3cccc(Cl)c3)CC2)cc1)c1cccs1.O=C(O)C(F)(F)F", "Inhibition": 84}, {"smiles": "Cc1cc(C(=O)NC2CCN(CC3(c4ccccc4)CCCCC3)CC2)on1", "Inhibition": 97}, {"smiles": "O=C(/C=C/c1ccc(Cl)c(Cl)c1)NCCCCCN1CCCN(C(=O)Nc2ccc(Cl)cc2)CC1", "Inhibition": 100}, {"smiles": "CC1CN(S(=O)(=O)c2ccc(NC(=O)c3cc(-c4ccccc4O)n[nH]3)cc2)CC(C)O1", "note": "(stereo not given)", "Inhibition": 97}, {"smiles": "c1ccc2sc(Sc3ncnc4sccc34)nc2c1", "Inhibition": 100}, {"smiles": "Cc1ccc(C(=O)Nc2cccc([N+](=O)[O-])c2)cc1S(=O)(=O)N1CC(C)CC(C)C1", "note": "(stereo not given)", "Inhibition": 100}]}, {"tested_on": "Plasmodium falciparum", "assay": "GSK_TCMDC: Inhibition of Plasmodium falciparum Dd2 in whole red blood cells, using parasite LDH activity as an index of growth. Test compounds present at 2uM", "type": "functional", "units": {"Inhibition": "%"}, "values": [{"smiles": "O=C(Nc1cccc(-c2cccc(-c3nc4ccccc4[nH]3)c2)c1)c1cccnc1", "Inhibition": 14}, {"smiles": "CCNc1cc(C(=O)N[C@@H](Cc2ccccc2)[C@H](O)CNC2(CC(C)C)CC2)cc(N2CCCCS2(=O)=O)c1.Cl", "Inhibition": 29}, {"smiles": "Cc1ccc2nc(C)cc(N/N=C/c3ccc([N+](=O)[O-])cc3)c2c1", "Inhibition": 15}, {"smiles": "O=C(O)C1CC(=O)N(c2ccc(Cl)cc2)C1", "note": "(stereo not given)", "Inhibition": 33}, {"smiles": "CCN(CCCN1CCCCC1)c1cc(C)nc(Nc2cc(Cl)ccc2C)n1.O=C(O)C(F)(F)F", "Inhibition": 37}, {"smiles": "COc1ccc2ncc(F)c(CCN3CCC(NCc4cc(F)c5c(c4)OCCO5)CC3)c2n1.Cl", "Inhibition": 67}, {"smiles": "O=C(Cc1c[nH]cn1)Nc1ccc(-c2cccc(-c3nc4cc(F)ccc4[nH]3)c2)cc1", "Inhibition": 70}, {"smiles": "CCC[C@@H]([C@@H](CC1CCCCC1)C(=O)N[C@@H](CCOC(=O)NCC)C(=O)Nc1nccs1)N(O)C=O", "Inhibition": 79}, {"smiles": "CC(=O)Nc1ccc(Nc2ncc([N+](=O)[O-])c(Nc3ccccc3C(N)=O)n2)cc1.Cl", "Inhibition": 97}, {"smiles": "COc1ccc(-c2ccc(CN(C)C3CCC(NC(=O)c4cc5ccccc5[nH]4)CC3)cc2)cn1", "note": "(stereo not given)", "Inhibition": 2}, {"smiles": "COc1ccc(-c2cc(-c3nc4cc(C(=O)N5CCOCC5)ccc4[nH]3)c(=O)n(C)c2)cc1OC.O=C(O)C(F)(F)F", "Inhibition": 95}, {"smiles": "COc1ccc(N2CCN(CCCCNC(=O)c3ccc(NC(=O)c4cc(C(F)(F)F)cc(C(F)(F)F)c4)cc3)CC2)c(OC)c1", "Inhibition": 99}, {"smiles": "Cc1ccc(NC(=O)c2ccc(NCCCN(C)Cc3ccccc3)c([N+](=O)[O-])c2)cc1F", "Inhibition": 61}, {"smiles": "COc1cc(C(=O)NC2CCN(Cc3ccccc3)CC2)ccc1-c1nc2cc(Cl)c(C)cc2[nH]1", "Inhibition": 97}, {"smiles": "O=C(Nc1cccc(CN2CCCN(Cc3ccc(F)cc3)CC2)c1)c1cc2ccccc2s1.O=C(O)C(F)(F)F", "Inhibition": 36}, {"smiles": "Cc1ccc(NC(=O)N2CCCN(CCCCCNC(=O)/C=C/c3ccc(Cl)c(Cl)c3)CC2)cc1C", "Inhibition": 4}, {"smiles": "O=C(/C=C/c1ccc(Cl)c(Cl)c1)NCCCCCN1CCC(NC(=O)c2ccc(F)cc2F)CC1", "Inhibition": 11}, {"smiles": "Cc1ccc(Cn2ncc(N3CCC(N)CC3)c(Cl)c2=O)cc1NC(=O)Nc1ccc(-c2ccccc2)cc1.O=C(O)C(F)(F)F", "Inhibition": 25}, {"smiles": "CC(C)c1ccc(NC(=O)c2ccc(C(=O)NC3CCN(Cc4ccccc4)CC3)cc2)cc1.O=C(O)C(F)(F)F", "Inhibition": 7}, {"smiles": "CCn1c(CN2CCN(Cc3ccccc3)CC2)nc2cc(NC(=O)c3cccs3)ccc21", "Inhibition": 95}, {"smiles": "CC(C)CCN(Cc1cncn1Cc1cccc(Cl)c1)C(=O)c1cncc(-c2ccccc2)c1", "Inhibition": 0}, {"smiles": "c1cncc(-c2cccc(CNc3nccc(Nc4ccc(OCCN5CCOCC5)cc4)n3)c2)c1", "Inhibition": 27}, {"smiles": "O=C(O)C(F)(F)F.O=S(=O)(NCCN1CCCC1)c1ccc(-c2cccc(CNCc3ccc(F)cc3)c2)cc1", "Inhibition": 41}, {"smiles": "CCCC[C@H](NC(=O)O[C@H](COc1ccc(OCc2ccccc2)cc1)C(C)(C)C)C(=O)C(=O)Nc1cc[nH]n1", "Inhibition": 71}, {"smiles": "O=C(Nc1cccc(-c2cccc(-c3nc4ccccc4[nH]3)c2)c1)Nc1ccc2c(c1)OCO2", "Inhibition": 57}, {"smiles": "CS(=O)(=O)CCNCc1nc(-c2ccc3c(Nc4ccc(Cl)cc4F)ccnc3c2)cs1", "Inhibition": 28}, {"smiles": "Cc1cccc2nc(-c3ccc(-c4ccc(CNCCCN5CCCC5=O)cc4)cc3)[nH]c12.O=C(O)C(F)(F)F", "Inhibition": 47}, {"smiles": "CC(C)(C)C(=O)N1CCN(c2ccc([N+](=O)[O-])c(NC3CC3)c2)CC1", "Inhibition": 97}, {"smiles": "COc1cc(NC(=O)N2CCOC(CCN3CCC(c4ccccc4)CC3)(c3ccc(Cl)c(Cl)c3)C2)cc(OC)c1", "note": "(stereo not given)", "Inhibition": 73}, {"smiles": "COc1ccc2c(=O)ccn(CCN3CCC(NCc4ccc5c(n4)NC(=O)CS5)CC3)c2c1.Cl", "Inhibition": 99}, {"smiles": "COc1ccc(-c2ccc(NC(=O)c3ccc(Cl)cc3)cc2)cc1CN1CCCN(C)CC1.O=C(O)C(F)(F)F", "Inhibition": 61}, {"smiles": "COc1ccccc1C1CN(Cc2coc3ccccc3c2=O)Cc2ccccc2O1", "note": "(stereo not given)", "Inhibition": 61}, {"smiles": "CNC(=O)c1ccccc1Nc1nc(Nc2cccc(CS(C)(=O)=O)c2)ncc1C.O=CO", "Inhibition": 95}, {"smiles": "O=C(Nc1ccc(CN2CCN(S(=O)(=O)c3cccc(Cl)c3)CC2)cc1)c1cccs1.O=C(O)C(F)(F)F", "Inhibition": 41}, {"smiles": "Cc1cc(C(=O)NC2CCN(CC3(c4ccccc4)CCCCC3)CC2)on1", "Inhibition": 95}, {"smiles": "O=C(/C=C/c1ccc(Cl)c(Cl)c1)NCCCCCN1CCCN(C(=O)Nc2ccc(Cl)cc2)CC1", "Inhibition": 0}, {"smiles": "CC1CN(S(=O)(=O)c2ccc(NC(=O)c3cc(-c4ccccc4O)n[nH]3)cc2)CC(C)O1", "note": "(stereo not given)", "Inhibition": 93}, {"smiles": "c1ccc2sc(Sc3ncnc4sccc34)nc2c1", "Inhibition": 100}, {"smiles": "Cc1ccc(C(=O)Nc2cccc([N+](=O)[O-])c2)cc1S(=O)(=O)N1CC(C)CC(C)C1", "note": "(stereo not given)", "Inhibition": 42}]}]}
